{"source": "paper PMC12214610", "key": {"[1]": {"biological_target": "14-3-3 protein eta (UniProt Q04917)", "sequence (Q04917 whole entry)": "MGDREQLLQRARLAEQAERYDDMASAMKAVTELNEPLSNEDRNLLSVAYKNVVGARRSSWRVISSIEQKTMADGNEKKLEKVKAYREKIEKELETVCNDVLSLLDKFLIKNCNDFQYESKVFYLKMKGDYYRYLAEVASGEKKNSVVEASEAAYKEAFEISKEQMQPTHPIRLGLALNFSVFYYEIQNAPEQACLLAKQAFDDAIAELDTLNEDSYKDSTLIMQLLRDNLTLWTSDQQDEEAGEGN"}, "[2]": {"biological_target": "Actin, cytoplasmic 2 (UniProt P63261)"}, "[3]": {"biological_target": "Rab11 family-interacting protein 1 (UniProt Q6WKZ4)"}, "[4]": {"biological_target": "Annexin A4 (UniProt P09525)"}, "[5]": {"biological_target": "Aspartate--tRNA ligase, cytoplasmic (UniProt P14868)", "sequence (P14868 whole entry)": "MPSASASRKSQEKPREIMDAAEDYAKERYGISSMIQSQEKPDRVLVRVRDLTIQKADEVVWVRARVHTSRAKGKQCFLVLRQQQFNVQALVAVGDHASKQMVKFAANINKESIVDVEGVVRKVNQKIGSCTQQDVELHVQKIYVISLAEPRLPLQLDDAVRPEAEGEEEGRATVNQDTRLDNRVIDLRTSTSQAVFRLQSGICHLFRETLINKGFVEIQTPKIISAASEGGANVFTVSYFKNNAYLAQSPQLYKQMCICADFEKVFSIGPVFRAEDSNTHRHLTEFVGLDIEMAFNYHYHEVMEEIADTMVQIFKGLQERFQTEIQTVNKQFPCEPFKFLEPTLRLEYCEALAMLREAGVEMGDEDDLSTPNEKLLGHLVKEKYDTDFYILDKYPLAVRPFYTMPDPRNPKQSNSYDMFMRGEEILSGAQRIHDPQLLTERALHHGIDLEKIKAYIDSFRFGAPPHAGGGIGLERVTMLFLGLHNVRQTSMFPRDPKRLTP"}, "[6]": {"biological_target": "Autonomous glycyl radical cofactor (UniProt P68066)", "sequence (P68066 whole entry)": "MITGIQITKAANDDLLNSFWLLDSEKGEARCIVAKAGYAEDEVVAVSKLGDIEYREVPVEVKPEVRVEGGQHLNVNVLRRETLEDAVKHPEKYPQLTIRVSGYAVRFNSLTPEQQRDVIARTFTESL"}, "[7]": {"biological_target": "Calreticulin (UniProt P27797)", "sequence (P27797 whole entry)": "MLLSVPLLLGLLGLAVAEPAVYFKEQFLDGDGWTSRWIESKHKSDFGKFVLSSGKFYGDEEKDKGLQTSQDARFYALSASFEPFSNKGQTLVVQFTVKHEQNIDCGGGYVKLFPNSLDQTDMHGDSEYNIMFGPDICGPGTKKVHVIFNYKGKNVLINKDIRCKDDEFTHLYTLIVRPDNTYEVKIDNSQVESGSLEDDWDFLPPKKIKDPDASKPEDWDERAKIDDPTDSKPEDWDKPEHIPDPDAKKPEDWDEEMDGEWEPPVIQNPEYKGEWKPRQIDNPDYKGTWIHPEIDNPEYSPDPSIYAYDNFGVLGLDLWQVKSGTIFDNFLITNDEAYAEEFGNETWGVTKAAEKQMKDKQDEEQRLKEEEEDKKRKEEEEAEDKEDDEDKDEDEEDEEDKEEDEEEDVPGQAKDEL"}, "[8]": {"biological_target": "Casein kinase II subunit alpha (UniProt P68400)", "sequence (P68400 whole entry)": "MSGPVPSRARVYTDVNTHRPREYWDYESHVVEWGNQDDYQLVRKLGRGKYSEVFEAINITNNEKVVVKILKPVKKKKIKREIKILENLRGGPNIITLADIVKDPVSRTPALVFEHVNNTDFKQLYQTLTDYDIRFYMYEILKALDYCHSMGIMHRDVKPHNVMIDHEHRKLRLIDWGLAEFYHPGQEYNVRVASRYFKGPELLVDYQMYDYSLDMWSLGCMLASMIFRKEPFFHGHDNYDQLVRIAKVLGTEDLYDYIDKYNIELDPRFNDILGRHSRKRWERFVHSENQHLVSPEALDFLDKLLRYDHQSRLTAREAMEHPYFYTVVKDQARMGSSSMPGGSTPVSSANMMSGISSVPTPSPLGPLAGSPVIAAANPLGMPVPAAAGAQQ"}, "[9]": {"biological_target": "Chaperone protein DnaK (UniProt P0A6Y8)", "sequence (P0A6Y8 whole entry)": "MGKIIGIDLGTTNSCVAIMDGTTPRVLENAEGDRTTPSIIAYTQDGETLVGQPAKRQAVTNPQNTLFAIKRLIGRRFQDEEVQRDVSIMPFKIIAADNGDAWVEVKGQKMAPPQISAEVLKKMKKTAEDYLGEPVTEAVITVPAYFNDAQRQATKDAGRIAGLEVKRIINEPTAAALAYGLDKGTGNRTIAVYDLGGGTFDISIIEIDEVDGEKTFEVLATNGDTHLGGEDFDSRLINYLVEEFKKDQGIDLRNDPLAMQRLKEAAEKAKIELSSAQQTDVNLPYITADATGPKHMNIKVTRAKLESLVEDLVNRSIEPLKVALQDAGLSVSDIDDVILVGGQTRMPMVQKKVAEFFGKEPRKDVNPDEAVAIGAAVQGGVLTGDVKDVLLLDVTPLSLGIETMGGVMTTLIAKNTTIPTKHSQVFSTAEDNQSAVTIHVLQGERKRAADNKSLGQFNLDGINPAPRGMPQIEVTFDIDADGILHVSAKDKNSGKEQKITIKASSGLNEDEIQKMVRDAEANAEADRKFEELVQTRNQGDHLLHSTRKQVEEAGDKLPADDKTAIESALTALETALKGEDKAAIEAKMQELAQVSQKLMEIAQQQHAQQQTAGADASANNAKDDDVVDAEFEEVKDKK"}, "[10]": {"biological_target": "Charged multivesicular body protein 2b (UniProt Q9UQN3)", "sequence (Q9UQN3 whole entry)": "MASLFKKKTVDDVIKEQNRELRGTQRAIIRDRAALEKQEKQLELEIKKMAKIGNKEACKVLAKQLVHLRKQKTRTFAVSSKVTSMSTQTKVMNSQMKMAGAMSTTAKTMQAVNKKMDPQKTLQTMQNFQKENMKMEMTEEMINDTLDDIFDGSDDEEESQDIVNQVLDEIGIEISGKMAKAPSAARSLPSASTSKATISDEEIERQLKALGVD"}, "[11]": {"biological_target": "DNA-binding protein HU-beta (UniProt P0ACF4)"}, "[12]": {"biological_target": "Dihydrolipoyl dehydrogenase (UniProt P0A9P0)", "sequence (P0A9P0 whole entry)": "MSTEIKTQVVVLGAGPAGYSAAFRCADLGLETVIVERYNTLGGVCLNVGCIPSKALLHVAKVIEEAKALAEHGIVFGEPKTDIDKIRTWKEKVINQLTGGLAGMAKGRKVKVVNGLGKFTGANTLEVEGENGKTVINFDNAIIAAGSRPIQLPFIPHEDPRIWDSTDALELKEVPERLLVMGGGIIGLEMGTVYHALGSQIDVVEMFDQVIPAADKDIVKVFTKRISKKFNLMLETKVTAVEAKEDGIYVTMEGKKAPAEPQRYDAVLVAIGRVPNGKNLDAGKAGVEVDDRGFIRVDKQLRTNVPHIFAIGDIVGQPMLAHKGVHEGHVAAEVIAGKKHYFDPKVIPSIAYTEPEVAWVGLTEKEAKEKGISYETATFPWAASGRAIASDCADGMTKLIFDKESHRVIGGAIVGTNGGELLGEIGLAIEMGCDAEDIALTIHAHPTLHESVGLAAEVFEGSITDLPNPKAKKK"}, "[13]": {"biological_target": "Pyruvate dehydrogenase E1 component (UniProt P0AFG8)", "sequence (P0AFG8 whole entry)": "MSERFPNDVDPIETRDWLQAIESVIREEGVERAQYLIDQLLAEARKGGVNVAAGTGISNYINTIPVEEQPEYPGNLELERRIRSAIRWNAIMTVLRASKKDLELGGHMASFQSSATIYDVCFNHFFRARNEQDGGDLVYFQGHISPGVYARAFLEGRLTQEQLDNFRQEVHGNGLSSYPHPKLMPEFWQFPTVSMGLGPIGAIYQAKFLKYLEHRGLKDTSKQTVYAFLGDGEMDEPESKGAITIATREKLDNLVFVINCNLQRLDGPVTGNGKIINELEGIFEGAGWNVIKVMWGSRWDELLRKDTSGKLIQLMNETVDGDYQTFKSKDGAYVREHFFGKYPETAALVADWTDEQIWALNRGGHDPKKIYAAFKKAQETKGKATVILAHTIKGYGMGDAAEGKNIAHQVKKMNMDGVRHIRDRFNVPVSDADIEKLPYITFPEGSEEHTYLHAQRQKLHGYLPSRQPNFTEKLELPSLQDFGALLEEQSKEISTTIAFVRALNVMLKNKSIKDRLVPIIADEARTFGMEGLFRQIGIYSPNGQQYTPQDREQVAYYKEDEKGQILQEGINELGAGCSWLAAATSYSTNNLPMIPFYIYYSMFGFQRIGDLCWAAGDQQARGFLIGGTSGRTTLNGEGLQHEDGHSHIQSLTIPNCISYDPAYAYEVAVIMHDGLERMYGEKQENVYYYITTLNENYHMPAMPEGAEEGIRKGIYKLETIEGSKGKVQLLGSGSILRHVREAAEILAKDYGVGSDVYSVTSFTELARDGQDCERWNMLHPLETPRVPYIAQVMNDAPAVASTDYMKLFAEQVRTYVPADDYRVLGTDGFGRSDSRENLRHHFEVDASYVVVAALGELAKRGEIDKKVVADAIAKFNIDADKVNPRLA"}, "[14]": {"biological_target": "Dihydrolipoyllysine-residue succinyltransferase component of 2-oxoglutarate dehydrogenase complex (UniProt P0AFG6)", "sequence (P0AFG6 whole entry, one chain of several)": "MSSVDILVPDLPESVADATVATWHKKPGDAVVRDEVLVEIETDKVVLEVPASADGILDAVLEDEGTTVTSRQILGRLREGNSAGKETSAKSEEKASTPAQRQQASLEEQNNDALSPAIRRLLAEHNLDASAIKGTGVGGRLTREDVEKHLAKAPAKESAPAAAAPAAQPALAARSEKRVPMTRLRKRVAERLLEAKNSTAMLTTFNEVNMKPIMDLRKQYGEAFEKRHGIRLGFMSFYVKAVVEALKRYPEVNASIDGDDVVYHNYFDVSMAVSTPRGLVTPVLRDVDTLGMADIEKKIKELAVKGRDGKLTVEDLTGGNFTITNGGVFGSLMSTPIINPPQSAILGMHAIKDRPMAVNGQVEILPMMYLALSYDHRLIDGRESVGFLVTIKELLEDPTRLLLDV"}, "[15]": {"biological_target": "Endoplasmic reticulum chaperone BiP (UniProt P11021)", "sequence (P11021 whole entry)": "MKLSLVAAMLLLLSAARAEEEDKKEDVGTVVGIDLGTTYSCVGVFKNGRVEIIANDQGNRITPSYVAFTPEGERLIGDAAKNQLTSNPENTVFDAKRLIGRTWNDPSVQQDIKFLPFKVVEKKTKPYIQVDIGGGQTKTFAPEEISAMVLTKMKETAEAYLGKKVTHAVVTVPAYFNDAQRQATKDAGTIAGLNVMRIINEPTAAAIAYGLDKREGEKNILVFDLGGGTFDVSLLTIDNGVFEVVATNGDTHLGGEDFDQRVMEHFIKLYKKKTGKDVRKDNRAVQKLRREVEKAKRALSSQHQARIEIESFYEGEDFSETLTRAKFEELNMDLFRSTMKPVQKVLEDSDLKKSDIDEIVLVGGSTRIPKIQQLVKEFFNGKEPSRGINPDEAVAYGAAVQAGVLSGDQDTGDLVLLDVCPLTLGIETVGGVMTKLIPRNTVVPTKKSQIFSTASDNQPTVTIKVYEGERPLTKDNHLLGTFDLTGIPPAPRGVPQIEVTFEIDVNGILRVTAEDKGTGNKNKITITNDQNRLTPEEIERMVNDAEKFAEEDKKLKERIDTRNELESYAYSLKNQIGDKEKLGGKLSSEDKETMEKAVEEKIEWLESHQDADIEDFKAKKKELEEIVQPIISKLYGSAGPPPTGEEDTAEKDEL"}, "[16]": {"biological_target": "Peptidyl-prolyl cis-trans isomerase B (UniProt P23284)"}, "[17]": {"biological_target": "Fatty acid oxidation complex subunit alpha (UniProt P21177)"}}}
{"substance": "14-3-3 protein epsilon, P62258", "values": [{"measurement": "listed as a hit", "setting": "[1]", "value": "yes"}]}
{"substance": "Heat shock protein HSP 90-beta, P08238", "values": [{"measurement": "listed as a hit", "setting": "[2]", "value": "yes"}]}
{"substance": "Ras-related protein Rab-11B, Q15907", "values": [{"measurement": "listed as a hit", "setting": "[3]", "value": "yes"}]}
{"substance": "Annexin A6, P08133", "values": [{"measurement": "listed as a hit", "setting": "[4]", "value": "yes"}]}
{"substance": "Eukaryotic translation elongation factor 1 epsilon-1, O43324", "values": [{"measurement": "listed as a hit", "setting": "[5]", "value": "yes"}]}
{"substance": "Formate acetyltransferase 1, P09373", "values": [{"measurement": "listed as a hit", "setting": "[6]", "value": "yes"}]}
{"substance": "Peptidyl-prolyl cis-trans isomerase B, P23284", "values": [{"measurement": "listed as a hit", "setting": "[7]", "value": "yes"}]}
{"substance": "Protein disulfide-isomerase A4, P13667", "values": [{"measurement": "listed as a hit", "setting": "[7]", "value": "yes"}]}
{"substance": "Casein kinase II subunit beta, P67870", "values": [{"measurement": "listed as a hit", "setting": "[8]", "value": "yes"}]}
{"substance": "Protein GrpE, P09372", "values": [{"measurement": "listed as a hit", "setting": "[9]", "value": "yes"}]}
{"substance": "Charged multivesicular body protein 1b, Q7LBR1", "values": [{"measurement": "listed as a hit", "setting": "[10]", "value": "yes"}]}
{"substance": "DNA-binding protein HU-alpha, P0ACF0", "values": [{"measurement": "listed as a hit", "setting": "[11]", "value": "yes"}]}
{"substance": "Dihydrolipoyllysine-residue acetyltransferase component of pyruvate dehydrogenase complex, P06959", "values": [{"measurement": "listed as a hit", "setting": "[12]", "value": "yes"}, {"measurement": "listed as a hit", "setting": "[13]", "value": "yes"}]}
{"substance": "2-oxoglutarate dehydrogenase E1 component, P0AFG3", "values": [{"measurement": "listed as a hit", "setting": "[14]", "value": "yes"}]}
{"substance": "Dihydrolipoyl dehydrogenase, P0A9P0", "values": [{"measurement": "listed as a hit", "setting": "[14]", "value": "yes"}, {"measurement": "listed as a hit", "setting": "[13]", "value": "yes"}]}
{"substance": "Protein disulfide-isomerase, P07237", "values": [{"measurement": "listed as a hit", "setting": "[15]", "value": "yes"}, {"measurement": "listed as a hit", "setting": "[16]", "value": "yes"}]}
{"substance": "3-ketoacyl-CoA thiolase FadA, P21151", "values": [{"measurement": "listed as a hit", "setting": "[17]", "value": "yes"}]}
